An excerpt weighted towards active compounds, which were near 6.7% of everything screened.
Pf Dd2 inh: blocks growth of Plasmodium falciparum Dd2 parasites. P. falciparum Dd2 growth, SYBR Green, 72 h; active compounds read low. activity change, % at 10 µM. 94,000 compounds, 2.3% hits. AID 1159554; in the data active = activity change below about -80%; inconclusive = no clear call, values can overlap the other calls
T cruzi growth-1: blocks T. cruzi growth in NIH3T3 culture | inhibition, % at 8.34 µM | 77,000 compounds, 5.9% hits | T. cruzi beta-gal in NIH3T3, GalScreen luminescence, 90 h;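 active = mean inhibition above about 93%, with at least 55% of replicates each passing it, limit read from the data, passing the limit was not always enough; inconclusive = only one of those two conditions holds; inactive = neither condition holds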
C diff growth: C. difficile growth inhibition | Clostridium difficile clinical isolate growth, OD600, 24 h; active compounds read low | growth activity, negative = inhibition, % at 16 µg/mL (by protocol) | 86,000 compounds, 0.25% hits;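 active = mean growth activity at or below -80% and every replicate also at or below -80%; inconclusive = mean at or below -80% but some replicate above -80%; inactive = mean growth activity above -80%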;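 also: 0% = DMSO wells and -100% = levofloxacin 16 µg/mL wells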
T cruzi growth-2: inhibitors of T. cruzi proliferation. T. cruzi beta-gal in NIH3T3, GalScreen luminescence, 90 h. 5,600 compounds, 72% hits. shares compounds with T cruzi growth-1. AID 651739. inhibition, % at 8.35 µM;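 active = mean replicate inhibition above about 95% and at least 55% of replicates individually reaching it, limit read from the data; inconclusive = only one of the two criteria is met; inactive = neither criterion is met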
T cruzi growth-3: inhibitors of T. cruzi proliferation | inhibition, % at 2.09 µM | AID 651740 | 5,600 compounds, 21% hits | shares compounds with T cruzi growth-1 | T. cruzi beta-gal in NIH3T3, GalScreen luminescence, 90 h;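 active = mean inhibition above about 95%, with at least 55% of replicates also reaching it, limit read from the data; inconclusive = meets just one of the two conditions; inactive = meets neither condition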;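 also: plate controls were neutral control median for no effect and positive control median for full effect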
NIH3T3 tox: kills mouse NIH/3T3 fibroblasts; shares compounds with T cruzi growth-1; NIH/3T3 viability, CellTiter-Glo ATP luminescence, 90 h; cytotoxicity (signal decrease), % at 8.35 µM; 5,600 compounds, 14% hits;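 active = mean signal decrease across replicates above about 35% based on untreated-well scatter, with enough replicates individually passing, limit read from the data; inconclusive = no rule stated though some were filed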;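 also: 0% = median of neutral control wells and 100% = median of positive control wells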
3T3 cytotox 2: cytotoxicity in mouse NIH/3T3 fibroblasts; 5,600 compounds, 56% hits; inhibition, % at 24.9 µM; AID 651744; NIH/3T3 viability, CellTiter-Glo ATP luminescence, 90 h; shares compounds with T cruzi growth-1;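 active = mean loss of cell viability signal at or above a set limit, and enough replicates individually reaching it; inconclusive = meets only the mean limit or only the replicate share; inactive = meets neither condition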;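 also: 0% = median of neutral control wells and 100% = median of positive control wells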
* hit, by the source's call; ? = inconclusive; · = no result given.

SMILES	Pf Dd2 inh	T cruzi growth-1	C diff growth	T cruzi growth-2	T cruzi growth-3	NIH3T3 tox	3T3 cytotox 2
Cc1ccccc1S(=O)(=O)N1CCCCN2[C@H](CO)[C@@H](c3ccc(-c4cccnc4)cc3)[C@@H]2C1	8	74	-16	·	·	·	·
C[C@@H]1CCCCO[C@H](CN(C)C(=O)Cc2ccccc2)[C@H](C)CN([C@@H](C)CO)C(=O)c2cc(NC(=O)Nc3ccc(F)cc3)ccc2O1	-66	100*	-3	103*	10	-24	-34
C[C@@H]1CCCCO[C@@H](CN(C)S(=O)(=O)c2cccs2)[C@H](C)CN([C@@H](C)CO)C(=O)c2cc(NC(=O)Nc3ccc(C(F)(F)F)cc3)ccc2O1	-52	100*	-3	105*	114*	5	-8
C[C@@H]1CN([C@@H](C)CO)C(=O)c2cccc(NS(C)(=O)=O)c2O[C@H]1CN(C)C	-9	-2	-4	·	·	·	·
COCC(=O)Nc1ccc2c(c1)OC[C@@H](C)N(C(=O)Nc1ccccc1F)C[C@@H](C)[C@H](OC)CN(C)C2=O	6	20	7	·	·	·	·
Cc1noc(C)c1NC(=O)N(C)C[C@H]1Oc2c(NS(=O)(=O)c3cn(C)cn3)cccc2C(=O)N([C@H](C)CO)C[C@H]1C	4	80	-4	·	·	·	·
O=C(c1cccc(F)c1)N1CCCCN2[C@H](CO)[C@H](c3ccc(-c4ccccc4)cc3)[C@H]2C1	-30	103*	15	109*	22	5	88*
O=C(C[C@@H]1CC[C@H]2[C@@H](COC[C@@H](O)CN2Cc2ccccc2F)O1)N[C@H]1CCN(Cc2ccccc2)C1	-29	32	·	·	·	·	·
C[C@@H]1CCCCO[C@H](CN(C)C(=O)Nc2cccc3ccccc23)[C@H](C)CN([C@@H](C)CO)C(=O)c2cc(NS(=O)(=O)c3ccc(Cl)cc3)ccc2O1	-57	99*	1	104*	102*	-12	-3
CCCNC(=O)N1CC2(CCN(Cc3cccc(OC)c3)CC2)c2c(n(C)c3cc(OC)ccc23)[C@H]1CO	-72	·	1	·	·	·	·
CC(C)CC#Cc1ccc([C@@H]2[C@@H](CO)N3CCCCN(S(=O)(=O)c4ccc(F)cc4)C[C@@H]23)cc1	-2	105*	1	108*	72	-3	89*
C/C=C/c1cnc2c(c1)C(=O)N([C@@H](C)CO)C[C@@H](C)[C@H](CN(C)Cc1ccccc1F)O2	20	·	·	·	·	·	·
C[C@@H]1CN([C@H](C)CO)C(=O)c2cc(-c3ccc(F)cc3)cnc2O[C@H]1CN(C)C(=O)Cc1ccccn1	-10	·	3	·	·	·	·
CN1c2ccc(-c3cccc(C#N)c3)cc2[C@@H]2[C@@H](CCN2C(=O)Cc2ccccn2)[C@@H]1CO	-50	106*	-20	102*	51	-11	36*
O=C(Cc1ccccc1)N1CC(=O)N2[C@H](CO)[C@@H](c3ccc(C#CCc4ccccc4)cc3)[C@H]2C1	-43	·	38	·	·	·	·
N#C[C@@H]1[C@H](c2ccc(C3=CCCCC3)cc2)[C@H](CO)N1C(=O)NC1CCCCC1	17	107*	-6	104*	70	30	44*
COc1ccccc1-c1ccc2c(c1)[C@H]1[C@H](CCN1S(=O)(=O)c1cccc(F)c1)[C@@H](CO)N2	3	5	8	·	·	·	·
N#C[C@@H]1[C@@H](c2ccc(C3=CCCCC3)cc2)[C@@H](CO)N1S(=O)(=O)c1ccccc1	-38	96*	9	102*	56	55*	60*
COc1ccc(S(=O)(=O)Nc2ccc3c(c2)C(=O)N([C@@H](C)CO)C[C@H](C)[C@H](CN(C)S(=O)(=O)c2ccc(OC)cc2)OCCCC[C@@H](C)O3)cc1	-65	93*	-3	106*	80	16	23
C[C@@H]1CN([C@H](C)CO)C(=O)c2cc(NS(C)(=O)=O)ccc2O[C@@H](C)CCCCO[C@H]1CN(C)Cc1ccc(Cl)c(Cl)c1	-52	89	2	·	·	·	·
CC(C)(O)C#Cc1ccc([C@@H]2[C@H](CO)N3CCCCN(C(=O)c4ccc(F)cc4)C[C@@H]23)cc1	-16	19	-1	·	·	·	·
CN(C)CC(=O)N1[C@H](C#N)[C@H](c2ccc(C#CC3CCCCC3)cc2)[C@H]1CO	-26	93	6	·	·	·	·
Cc1noc(C)c1S(=O)(=O)N(C)C[C@H]1OCCCC[C@H](C)Oc2ccc(NC(=O)Nc3cccc4ccccc34)cc2C(=O)N([C@@H](C)CO)C[C@@H]1C	-85*	100*	-5	109*	?	7	54*
Cc1ccc(S(=O)(=O)Nc2ccc3c(c2)C(=O)N([C@@H](C)CO)C[C@@H](C)[C@@H](CN(C)S(C)(=O)=O)OCCCC[C@@H](C)O3)cc1	-3	20	-1	·	·	·	·
COc1ccc(CNC(=O)C[C@@H]2C[C@@H]3c4cc(NC(=O)C5CCC5)ccc4O[C@@H]3[C@@H](CO)O2)cc1	2	-36	3	·	·	·	·
SMILES	Pf Dd2 inh	T cruzi growth-1	C diff growth	T cruzi growth-2	T cruzi growth-3	NIH3T3 tox	3T3 cytotox 2
C[C@@H]1CCCCO[C@@H](CN(C)S(=O)(=O)c2cccs2)[C@@H](C)CN([C@H](C)CO)C(=O)c2cc(NC(=O)NC3CCCCC3)ccc2O1	-68	103*	7	34	2	6	39*
C[C@H]1CCCCO[C@@H](CN(C)S(=O)(=O)c2ccccc2)[C@@H](C)CN([C@@H](C)CO)C(=O)c2cc(NS(=O)(=O)c3ccccc3)ccc2O1	-54	52	·	·	·	·	·
C[C@H](CO)N1C[C@H](C)[C@H](CN(C)C(=O)Nc2ccccc2)OCCCC[C@H](C)Oc2ccc(NS(=O)(=O)c3ccccc3)cc2C1=O	17	·	·	·	·	·	·
C[C@@H](NC(=O)[C@H]1[C@H](CO)[C@H]2Cn3c(ccc(C4=CCCCC4)c3=O)[C@@H]1N2)c1ccccc1	9	-6	-5	·	·	·	·
O=C(C[C@H]1CC[C@H]2[C@@H](COC[C@@H](O)CN2C(=O)Nc2ccc(Cl)c(Cl)c2)O1)NCc1ccc(Cl)cc1	1	88	-69	·	·	·	·
CN(C)CC(=O)N1CCCCN2[C@@H](CO)[C@@H](c3ccc(-c4cccnc4)cc3)[C@@H]2C1	-59	?	6	?	30	3	-1
C[C@H]1CN([C@@H](C)CO)S(=O)(=O)c2ccc(-c3ccccc3)cc2O[C@@H]1CN(C)Cc1cccc(F)c1	-73	119*	30	89	108*	?	103*
CC(C)(O)C#Cc1cccc(-c2nc(C(=O)N[C@@H]3CCN(Cc4ccccc4)C3)cc3c2[C@@H](CCO)N(S(=O)C(C)(C)C)C3)c1 (stereo partly specified)	-72	·	3	·	·	·	·

Assay outcomes as filed in PubChem.
